Assay results reported in PubChem BioAssay AID504462 (Sanford-Burnham Center for Chemical Genomics, 2011).
The whole screen tested about 340,000 compounds, of which about 1,700 (0.5%) were called active. The list comes from a sample in which actives are over-represented; it also holds similar structures and randomly drawn compounds. Values without a mark were called inactive. Rule as the data show it: active = inhibition above about 40%; inactive = the rest.

Biological target: Cysteine protease ATG4B (Homo sapiens) (UniProt Q9Y4P1)
Assay: blockers of ATG4B cysteine protease activity – biochemical, fluorescence, uHTS, primary screen (AID 504462)
Settings: ATG4B cleavage of LC3-PLA2, NBD-HPC fluorescence, 1 h; at 8.33 µM; active compounds read high

Chain of Cysteine protease ATG4B (Homo sapiens) (Q9Y4P1 whole entry, looked up): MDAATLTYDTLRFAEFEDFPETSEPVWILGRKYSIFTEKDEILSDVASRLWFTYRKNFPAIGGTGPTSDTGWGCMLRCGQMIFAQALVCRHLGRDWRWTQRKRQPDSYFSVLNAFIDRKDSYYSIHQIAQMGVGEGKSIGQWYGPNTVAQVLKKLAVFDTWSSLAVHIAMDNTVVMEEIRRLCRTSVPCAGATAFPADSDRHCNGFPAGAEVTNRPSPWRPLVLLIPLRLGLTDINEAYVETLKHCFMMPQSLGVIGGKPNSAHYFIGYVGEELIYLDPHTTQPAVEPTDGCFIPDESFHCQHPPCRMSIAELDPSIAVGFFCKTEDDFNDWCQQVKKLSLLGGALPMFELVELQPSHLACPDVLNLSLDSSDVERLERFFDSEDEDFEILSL

SMILES	inhibition
CCOC(=O)c1c(C)[nH]c2c1-c1ccccc1C(=O)C2=O	47% (active)
O=C(COC(=O)/C(=C/c1cccs1)c1cccs1)NCc1ccccc1Cl	56% (active)
Cc1nc2ccccc2c(C(=O)O)c1-c1ccccn1	-2.51%
Cc1c(Cl)cccc1NC(=S)NCc1ccc2c(c1)OCO2	57.9% (active)
O=C(Nc1cccc(F)c1)NC1CCCCCCC1	14.1%
Cc1nc2ccccc2c(-c2ccccc2)c1C(=O)c1ccccc1	80% (active)
CCCN(CCC)CCCNC(=O)CNC(=O)c1nn(-c2ccc(OC)cc2)c(=O)c2ccccc12	7.71%
O=C(Nc1cccn(Cc2ccccc2Cl)c1=O)NC1CCCCC1	-3.28%
CCCCN(C(=O)CSCC(=O)Nc1ccc(OC)cc1)c1c(N)n(CCC)c(=O)[nH]c1=O	-1.8%
Cc1cccc(C(=O)N2CCN(S(=O)(=O)N3CCCCC3)CC2)c1	0.43%
CCc1ccccc1NC(=S)Nc1cc(OC)c(NC(=O)C(C)C)cc1OC	3.4%
Cc1ccc(CNC(=O)CSc2nnc3c(n2)[nH]c2ccc(F)cc23)cc1	-1.66%
Cc1ccc(-c2cc(C(=O)N3CCc4ccccc4C3)no2)cc1	40% (active)
CN1C(C)(C)CC(NC(=O)CCC(=O)NC2CC(C)(C)N(C)C(C)(C)C2)CC1(C)C	-1.23%
CC1CCCC(NC(=O)c2cc(-c3ccncc3)nc3ccccc23)C1C (configuration not stated)	-8.76%
Cc1ccc(Nc2ccc(C(N)=O)cc2[N+](=O)[O-])cc1	66.7% (active)
COc1cccc(Cn2cc(/C=N/NC(=O)c3cc(O)cc(O)c3)c3ccccc32)c1	47.7% (active)
N#Cc1c(-c2ccc(F)cc2)nc(-c2ccccc2)[nH]c1=O	5.66%
CS(=O)(=O)C1=NN2C(=N)/C(=C\c3ccc(OCCOc4ccccc4)cc3)C(=O)N=C2S1	-1.7%
O=C(COC(=O)c1cc2c(s1)CCCC2)NCc1ccccc1Cl	40.4% (active)
N#Cc1c(NC(=O)C2CC(Cl)=CCC2C(=O)O)sc2c1CCCCC2 (configuration not stated)	-4.77%
NC(=O)Cc1ccc2sc(-c3ccccc3)nc2c1	71.4% (active)

SMILES	inhibition
C[C@@H]1ON(C)[C@H]2C[C@H]3c4cc(N5CCN(C)CC5)ccc4CCN3C(=O)[C@@H]12	-6.52%
Cc1ccc(N=C2NC(=O)/C(=C/C=C/c3ccco3)S2)cc1C	47.9% (active)
O=C(C1CCN(S(=O)(=O)Cc2ccccc2)CC1)N1CCCc2ccccc21	13.8%
CCCCCCCC1(C)NC(=O)N(CC(=O)Nc2cc(C)on2)C1=O (configuration not stated)	-10.1%
NS(=O)(=O)c1cc(Cl)c(Cl)c(S(N)(=O)=O)c1	7.96%
CCc1ccccc1NC(=O)CCOc1ccccc1	-0.7%
Cc1ccc(S(=O)(=O)N(CC(=O)Nc2cccc([N+](=O)[O-])c2)Cc2ccc(Cl)cc2)cc1	75.6% (active)
Cc1ccc(N(CC(=O)Nc2cc(C)cc(C)c2)S(=O)(=O)c2cccc3nonc23)cc1	12.5%
CCc1ccc2c(c1)C1(NN=C(c3ccccc3)S1)C(=O)N2 (configuration not stated)	12.8%
O=C1CSC(=S)N1c1ccc(Cl)c(Cl)c1	4.82%
O=C(c1cc(-c2cccc(O)c2)on1)N1CCc2ccccc2C1	35.8%
O=C(Nc1cccc(F)c1)NC1CCCc2ccccc21 (configuration not stated)	72.2% (active)
CCOc1ccc(NC(=O)CSc2nc3c(c(=O)n2-c2ccccc2OC)SCC3)cc1	-6.73%
CCOn1c(SC(C)C)nc2ccccc2c1=O	7.51%
O=C(O)C(c1ccccc1)N1C(=O)/C(=C\c2ccc(-c3cccc(Cl)c3)o2)SC1=S (configuration not stated)	59.4% (active)
COc1ccc(OC)c2c(N)c(C#N)c(C(F)(F)C(F)(F)F)nc12	3.2%
O=C(NCCS(=O)(=O)N1CCN(c2ccccc2F)CC1)c1ccc(Br)o1	-9.9%
Clc1ccccc1CSc1nnc(-c2ccco2)c(-c2ccco2)n1	54.2% (active)
CC1(C)C/C(=N/Nc2ccc([N+](=O)[O-])cc2[N+](=O)[O-])C(C)(C)O1	0.43%
O=C(NCc1cccc(CNC(=O)Nc2cccc(O)c2)c1)Nc1cccc(O)c1	27.4%
NC(=O)Cc1ccc2c(c1)[nH]c1ccccc12	47.3% (active)
Cc1ccc(/C=C/C(=O)O)cc1S(=O)(=O)N1CCC(Cc2ccccc2)CC1	3.43%

SMILES	inhibition
CCN(CC(=O)Nc1c(F)cccc1F)C(=O)c1ccc(-c2ccccc2)cc1	4.11%
CC(=O)C1(C)N(O)C(C)(C)C(c2cccs2)=[N+]1[O-] (configuration not stated)	6.58%
COc1ccc(/C=C2\SC(=O)N(CCC(=O)NCCCn3ccnc3)C2=O)cc1	3.21%
C#CCOc1ccc(/C=C2/C(=O)NN(c3ccccc3)C2=O)cc1OC	3.6%
CCOc1cc(/C=C2\SC(N3CCCCC3)=NC2=O)ccc1O	-6.5%
CCOc1ccccc1Nc1ccc(C(=O)O)cc1[N+](=O)[O-]	-16.2%
CCn1nnc(NC(=O)c2cc(Cl)c(OC)c(Cl)c2)n1	-1.88%
CCc1ccc(N2CC(C(=O)Nc3ccc(S(=O)(=O)Nc4nccs4)cc3)CC2=O)cc1 (configuration not stated)	-16.4%
Cc1ccc(NNC(=O)C2CCC2)cc1C	-8.25%
COc1ccc(/C=C2\SC(=O)N(CCC(=O)NC3CCS(=O)(=O)C3)C2=O)cc1 (configuration not stated)	5.85%
O=C(c1ccncc1)N1CCN(S(=O)(=O)c2cccc([N+](=O)[O-])c2)CC1	-1.28%
CC1CC(C)CN(C/C=C/c2ccccc2[N+](=O)[O-])C1 (configuration not stated)	11.3%
O=C(Nc1ccn(CCCNCc2ccc3[nH]ccc3c2)c(=O)n1)OCc1ccccc1	-8.68%
Cc1cccc(C)c1OCC(=O)NC(Cc1c[nH]c2ccccc12)C(=O)O (configuration not stated)	2.14%
Nc1c(N(CCCO)C(=O)C2CCCC2)c(=O)[nH]c(=O)n1Cc1ccccc1	2.96%
Cc1ccc(CNC(=O)CCN2C(=O)[C@@H]3Cc4ccccc4CN3C2=O)cc1	2.31%
NC(=O)Cn1cc(/C=N\NS(=O)(=O)c2ccccc2)c2ccccc21	3.11%
COc1ccc(N(CC(=O)Nc2ccc(C)cc2C)S(=O)(=O)c2ccccc2[N+](=O)[O-])c(OC)c1	-12.7%
O=C(c1ccc(CSc2ccccc2)cc1)N1CCCCCC1	15.3%
O=C(CN1CCOCC1)Nc1c(-c2ccccc2)c2cc(Br)ccc2[nH]c1=O	3.52%
CC1CCN(Cc2nc3c(c(=O)n(C)c(=O)n3C)n2CCc2ccccc2)CC1	-1.37%
CC(=O)c1cc(-c2ccccc2)n(CCC(=O)NC2CCCCCC2)c1C	-4.01%

SMILES	inhibition
CC(C)CC(=O)NC(=S)Nc1ccc(F)cc1F	0.36%
NC(=O)c1sc2nc3c(c(-c4ccccc4)c2c1N)CCC3	42.3% (active)
C=C(C)CSc1nc(N)c2c3c(sc2n1)CCC3	17.7%
Cc1nc(SCC(=O)N2CC(=O)Nc3ccccc32)c2c(C)c(C)sc2n1	26.7%
Cc1c(Cl)c([N+](=O)[O-])nn1Cc1ccc(C(=O)N/N=C\c2cc(Cl)ccc2O)o1	64.3% (active)
Cn1cc(Cl)c(C(=O)NNC(=S)Nc2cccc(Cl)c2)n1	-0.09%
N#CCC(=O)N/N=C/c1cn(Cc2ccc3ccccc3c2)c2ccccc12	-9.5%
CC(=O)c1cnc(-c2ccccc2)s1	-11.9%
CCOc1ccc2c(c1)C(c1ccc(C)cc1)=NNC(c1ccc(C)cc1)=N2	65.9% (active)
CCn1c2ccccc2c2cc(CC(N)=O)ccc21	25%
CCCc1[nH]nc2c1C(c1ccc(Br)s1)C(C#N)=C(N)O2 (configuration not stated)	-2.42%
CN(C)Cc1ccc(F)cc1Sc1cc(Cl)ccc1Cl	43.6% (active)
ClC1(Cl)CC1CSc1ncn[nH]1 (configuration not stated)	-3.17%
COc1ccc(C(CNCC(=O)Nc2ccccc2F)N(C)C)cc1 (configuration not stated)	9.81%
Cc1c(N=Nc2ccc(N(C)C)cc2)c(=O)n(-c2ccccc2)n1C	-2.28%
CN(C)S(=O)(=O)c1ccc(N/C=C(\[N+](=O)[O-])S(=O)(=O)c2ccccc2)cc1	0.88%
O=C(COC(=O)c1cc(=O)[nH]c2ccccc12)Nc1nc(-c2cccc(Br)c2)cs1	-32.4%
CC(Oc1ccc(F)cc1)C(=O)Nc1cc(S(=O)(=O)N2CCOCC2)ccc1N1CCN(C)CC1 (configuration not stated)	-5.35%
CC(=O)Nc1ccc(NC(=O)CSc2nnnn2-c2ccccc2F)cc1	2.29%
CC(C)(C)OC(=O)NCCCCCC(=O)N/N=C/c1coc2ccccc2c1=O	14.7%
CCN1CCN(c2c(Cl)cccc2NC(=O)c2ccc(Br)o2)CC1	56.4% (active)
